# From PubChem BioAssay (NCI)
# About 83,000 compounds went through this panel and 20% of them were active in at least one assay; those are over-represented in the sample as a whole.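 Note: values are percent growth. 100 is the growth of untreated cells, values between 100 and 0 indicate rising inhibition; between -100 and 0 indicates cell death.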 Values without a mark were called inactive. Calls of active or inactive are those of the source. The calls were made as follows: active = growth percent below 10; inactive = the rest.
# Tested on: 786-0 renal
# Assay: NCI-60 one-dose screen, 48 h (100 = growth as untreated, 0 = no growth, -100 = all killed)
# Conditions: 10 µM unless noted
row,Structure (SMILES),growth [%]
1,O=C(c1ccc(Cl)cc1)N1CCN(c2ccnc3cc(Cl)ccc23)CC1,93.5
2,CN1CCN(Cc2ccc3c(NNC(=O)c4ccccc4)nc4cc(F)ccc4n23)CC1,26.4
3,c1ccc(CNc2c3ccccc3nc3ccccc23)cc1,34.3
4,N#C/C(=C/c1ccc([N+](=O)[O-])cc1)n1nnc2cc(F)c(F)cc21,42.1
5,O=C1CNC(c2ccccc2)C(c2ccccc2)N1 (stereo unspecified),92.4

# Tested on: COLO 205 colon
# Assay: as above
# Conditions: 10 µM unless noted
row,Structure (SMILES),growth
1,C#CCOc1ccc2ncnc(Nc3cccc(NC(=O)C=C)c3)c2c1,87.5%
2,Nc1ncnc2c1N=C(c1ccc3c(c1)OCO3)CC(c1ccc([N+](=O)[O-])cc1)N2 (stereo unspecified),97.6%
3,CCCCN1C(=O)/C(=c2\sc3n(c2=O)C2C(NN=3)N(CC)C(=O)N2CC)c2ccccc21 (stereo unspecified),1.59% (active)
4,CCOC(=O)C1=NN(c2ccccc2)C(=O)/C1=C\N1C(=O)CC(=O)NC1=S,103%
5,O=C(N/N=C/c1ccc(F)cc1)c1ccc(C(F)(F)F)nc1Nc1cccc(C(F)(F)F)c1,7.69% (active)
6,Cc1ccc(-c2csc(NC(=O)CN3CCN(c4cc5c(cc4F)c(=O)c(C(=O)O)cn5C4CC4)CC3)n2)cc1,-17.6% (active)
7,Clc1ccc(Sc2cnc(-c3ccccc3)o2)cc1,110%
8,COc1ccc(-c2cc(-c3ccc(Cl)cc3)c(C#N)c(=O)n2CCCCC(=O)Nc2ccccc2N)cc1,20.2%
9,C=C(C)[C@@H]1CC[C@]2(C(=O)O)CC[C@]3(C)[C@H](CC[C@@H]4[C@@]5(C)C[C@@H](Cc6cn(CCO[C@@H]7O[C@H](COC(C)=O)[C@H](OC(C)=O)[C@H](OC(C)=O)[C@H]7OC(C)=O)nn6)[C@H](O)C(C)(C)[C@@H]5CC[C@]43C)[C@@H]12,96.5%
10,S=C1CCSC(=S)N1CCCN1C(=S)CCSC1=S,64.2%
11,Cc1ccc(/C=N/Nc2nc(Nc3ccccc3)nc(-n3nc(C)cc3C)n2)cc1,30.6%
12,O=[N+]([O-])c1ccc(N/N=C(/C(=N/Nc2ccc([N+](=O)[O-])cc2)c2ccccc2)c2ccccc2)cc1,87.3%
13,O=C(NCCCCNC(=O)OCc1ccc2c(Cl)cc(Cl)c(O)c2n1)OCc1ccc2c(Cl)cc(Cl)c(O)c2n1,96.3%
14,c1cc2[nH]ncc2cc1-c1nc2ccc3[nH]ncc3c2c2c1CCCC2,3.57% (active)
15,C[C@H](NC(=O)[C@@H](C)N)[C@H](Oc1ccc2c(cnn2-c2ccc(F)cc2)c1)c1ccc2c(c1)OCCO2,-3.17% (active)
16,CCN(CC)c1nc(SCc2ccccc2Cl)ncc1C,112%
17,O=S(=O)(NCCCNc1nccc(-c2c(-c3ccc(F)c(O)c3)nc3occn23)n1)c1ccccc1,48.6%
18,O=C(NCc1ccccc1)Nc1ccccc1CNc1nc(Nc2ccc(OCCN3CCCC3)cc2)ncc1Cl,112%

row,Structure (SMILES),growth
1,C=CCc1c2c(c(OC)c3ccoc13)C(=O)/C(=C/c1ccccc1OC)O2,104%
2,COc1ccc(NC(=O)c2sc3nc(C)c(C(=O)/C=C/c4cccc(OC)c4)cc3c2N)cc1,45.9%
3,N#Cc1c(NC(=O)c2ccccc2)sc2c1CCC(=O)C2,-46.4% (active)
4,CCOC(=O)Cn1c(O)c(N=Nc2ccc(S(N)(=O)=O)cc2)c2cc(Br)ccc21,58%
5,Cc1nc(-c2ccccc2)cc2c(O)c(C(=O)NN)[nH]c(=O)c12,117%
6,O=C(Nn1c2c(sc1=Nc1ccccc1)C(=O)c1ccccc1C2=O)c1cc2ccc1CCc1ccc(cc1)CC2,102%
7,CNC(=O)c1c(NC(=O)c2ccc(C(F)(F)F)cc2)sc2c1CCC(=O)C2,-36.1% (active)
8,C#CCOc1cccc(Nc2ncnc3ccc(NC(=O)CCl)cc23)c1,-64.6% (active)
9,CS(=O)(=O)Nc1cc(-c2ccc3ncnc(Nc4ccc5c(cnn5Cc5ccccn5)c4)c3c2)cnc1Cl,93.1%
10,Oc1c(Cl)cc(Cl)cc1/C=N/Nc1nnc(N/N=C/c2cc(Cl)cc(Cl)c2O)c2ccccc12,8.23% (active)
11,CCn1cc(C(=O)N/N=C/c2cccs2)c(=O)c2cc(F)c(N3CCNC(C)C3)c(F)c21 (stereo unspecified),-41.7% (active)
12,O=C(NNC(=O)c1ccc(-n2cc(-c3ccccc3)nn2)cc1)Nc1ccccc1,111%
13,COc1ccc(CC(C#N)c2cc3ccccc3[nH]2)cc1 (stereo unspecified),99.8%
14,O=C(c1ccc(Cl)cc1)N1CCN(c2ccnc3cc(Cl)ccc23)CC1,101%
15,CN1CCN(Cc2ccc3c(NNC(=O)c4ccccc4)nc4cc(F)ccc4n23)CC1,19.5%
16,c1ccc(CNc2c3ccccc3nc3ccccc23)cc1,7.29% (active)
17,N#C/C(=C/c1ccc([N+](=O)[O-])cc1)n1nnc2cc(F)c(F)cc21,77.4%
18,O=C1CNC(c2ccccc2)C(c2ccccc2)N1 (stereo unspecified),115%
